{"source": "the supplement of paper PMC7156485", "data": [{"tested_on": "HCC1569", "experiment": "cell number relative to DMSO (% of DMSO); higher = more cells (less growth inhibition / toxicity)", "details": "concentration: 10 µM; 24 h", "in_short": "(§1)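 HCC1569 and TDF cells were seeded at 800 per well in 384-well plates in RPMI with 10% FBS and treated with compounds at 10 µM for 24 h at 37 °C, in triplicate. After fixation in 3.7% formaldehyde, cells were stained with a rabbit anti-H1.0 antibody, an AlexaFluor 647 secondary and DAPI, and six fields per well were imaged at ×10. H1.0 nuclear intensity or cell number is given as percent of the plate control, using the median of replicates, with HCC1569 values smoothed for positional effects.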", "values": [{"smiles": "Cc1cn2cc(C(=O)N(C)CCO)cc(N[C@@H]3CCOc4cccc(C)c43)c2n1", "cell number": 97.8}, {"smiles": "COc1cc2c(c(OC)c1OC)-c1c(cc(OC)c(OC)c1OC)CC(C)C(C)C2", "note": "(stereo not drawn) [R(+)-Schisandrin A]", "cell number": 105}, {"smiles": "CON(C)C(=O)[C@H](O)[C@H](Cc1ccccc1)NC(=O)c1cc2cc(Cl)ccc2[nH]1", "cell number": 103}, {"smiles": "Nc1ccc(S(=O)(=O)Nc2ccnn2-c2ccccc2)cc1", "note": "[Sulfaphenazole]", "cell number": 107}]}, {"tested_on": "TDF", "experiment": "cell number relative to DMSO (% of DMSO); higher = more cells (less growth inhibition / toxicity)", "details": "concentration: 10 µM; 24 h", "in_short": "as §1", "values": [{"smiles": "COc1cc2c(cc1OC)C1C(=O)c3ccc4c(c3OC1CO2)C=CC(C)(C)O4", "note": "(configuration not stated) [Degeulin]", "cell number": 76.5}, {"smiles": "c1ccc(-c2[nH]ncc2-c2ccnc3ccccc23)nc1", "note": "[TGF-b RI Kinase Inhibitor]", "cell number": 103}, {"smiles": "CCCCCCCCCC(=O)NC(CN1CCOCC1)C(O)c1ccccc1.Cl", "note": "(racemic)", "cell number": 91.9}, {"smiles": "CC1=C(C(=O)O)N2C(=O)C(NC(=O)C(N)c3ccccc3)C2SC1", "note": "(configuration not stated) [Cephalexin hydrate]", "cell number": 111}, {"smiles": "Cc1cnc(NC(=O)C2=C([O-])c3ccccc3S(=O)(=O)N2C)s1.[Na+]", "note": "[Meloxicam sodium]", "cell number": 115}, {"smiles": "Nc1ncnc2c1nc(Sc1ccc(Cl)cc1)n2C1OC2COP(=O)([O-])OC2C1O.[Na+]", "note": "(configuration not stated) [8-(4-Chlorophenylthio)-cAMP sodium]", "cell number": 106}, {"smiles": "CC1=C(CC(=O)O)c2cc(F)ccc2C1=Cc1ccc(S(C)(=O)=O)cc1", "note": "[Sulindac sulfone]", "cell number": 117}, {"smiles": "CC(=O)N[C@@H](CS)C(N)=O", "cell number": 93.6}]}]}
